Measured values taken from PubChem BioAssay (EPA / NIEHS).
Calls of active or inactive are those of the source. Rule for the calls: active = hit-call score of the fitted dose curve at least 0.9, where 1 is the maximum; inactive = score below 0.9.

Each molecule was assayed on Transforming growth factor beta 1 (TGFb1), TGFB1 (gene 7040) (assay: BSK_KF3CT_TGFb1: BioMAP Diversity Plus: KF3CT Assay for Transforming growth factor beta 1 (TGFb1) Biomarker Activity (AID 2283072)). Conditions: primary human keratinocytes with fibroblasts; actives raise or lower the signal.
In short: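 TGF-b1 ELISA on a 24 h dosed co-culture of human keratinocytes and foreskin fibroblasts; cytotoxicity tracked in parallel cultures by SRB staining.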

SMILES | AC50 | outcome
C=CC(=O)OCC(Br)CBr (configuration not stated) | 5.81 µM (active) | 
O=C(Nc1ccccc1SSc1ccccc1NC(=O)c1ccccc1)c1ccccc1 |  | inactive
CCOc1nc(F)cc2nc(S(=O)(=O)Nc3c(Cl)cccc3C(=O)OC)nn12 |  | inactive
N#[N+]c1ccc2c(S(=O)(=O)[O-])cccc2c1O |  | inactive
COCc1c(C(C)C)nc(C(C)C)c(/C=C/[C@@H](O)C[C@@H](O)CC(=O)O)c1-c1ccc(F)cc1 |  | inactive
CCCCC(CC)COC(=O)c1ccccc1O (configuration not stated) |  | inactive
CC1OC1C1CCC2(C)OC2C1 (configuration not stated) |  | inactive
C#CC1(O)CC[C@H]2[C@@H]3CCC4=CCCC[C@@H]4[C@H]3CC[C@@]21C (some centres not stated) | 25.4 µM (active) | 
O=C(Cl)c1cc(C(=O)Cl)cc(C(=O)Cl)c1 | 28.2 µM (active) | 
CCCCCCCCCCCCCCCC[N+](C)(C)CC | 7.9 µM (active) | 
CCCCNc1ccc(NCCCC)c2c1C(=O)c1ccccc1C2=O |  | inactive
O=Nc1ccc(O)cc1 |  | inactive
C=CCOc1c(Br)cc(Br)cc1Br | 9.26 µM (active) | 
CCCCCCCCc1ccc(Nc2ccc(CCCCCCCC)cc2)cc1 |  | inactive
CCCCC/C=C\C/C=C\CCCCCCCC(=O)OC | 16.4 µM (active) | 
C=CC=CC=CCCCCC |  | inactive
CC(C)(c1cc(Br)c(OCCO)c(Br)c1)c1cc(Br)c(OCCO)c(Br)c1 | 6.03 µM (active) | 
O=c1c2ccccc2oc2ccccc12 |  | inactive
S=C(NC1CCCCC1)NC1CCCCC1 |  | inactive
CC(C)C(=O)C(C)C |  | inactive
COc1ccc2nc(N)sc2c1 |  | inactive
c1ccc2c(c1)ccc1cc3c(ccc4ccccc43)cc12 |  | inactive
